Results taken from PubChem BioAssay.
The source made the active and inactive calls.

Tests used:
[1] = tested on: Human papillomavirus type 1a protein E7 (residues 44-93); assay: small molecules binding HPV E7 44-93 – biochemical, small-molecule microarray, residues 44-93, 635 nm fluorescence, primary screen (AID 1108); details: fluorescence 635 nm, higher = more signal;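 note: E7 fragment applied at 1 µg/mL in TBST for 1 h at 4 C; score combines spot fluorescence with its signal to noise ratio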
[2] = hepatitis C replication reporter changes, two-sided – Huh7 cells, luciferase reporter, HCV replication inhibitor project, primary screen (AID 1109); details: Huh7 HCV replicon luciferase reporter, 48 h; higher = more signal;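 note: huh7 hepatoma cells harbouring a luciferase neomycin HCV replicon reporter; luciferase luminescence as measure of HCV replicon replication; test concentration not given here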
[3] = biological target: Left-right determination factor 2 (Homo sapiens) (UniProt O00292); assay: small molecules binding LEFTY2 protein – biochemical, small-molecule microarray, 635 nm fluorescence scan, primary screen (AID 1110); details: higher = more signal
Left-right determination factor 2 (Homo sapiens), sequence (O00292 whole entry, looked up): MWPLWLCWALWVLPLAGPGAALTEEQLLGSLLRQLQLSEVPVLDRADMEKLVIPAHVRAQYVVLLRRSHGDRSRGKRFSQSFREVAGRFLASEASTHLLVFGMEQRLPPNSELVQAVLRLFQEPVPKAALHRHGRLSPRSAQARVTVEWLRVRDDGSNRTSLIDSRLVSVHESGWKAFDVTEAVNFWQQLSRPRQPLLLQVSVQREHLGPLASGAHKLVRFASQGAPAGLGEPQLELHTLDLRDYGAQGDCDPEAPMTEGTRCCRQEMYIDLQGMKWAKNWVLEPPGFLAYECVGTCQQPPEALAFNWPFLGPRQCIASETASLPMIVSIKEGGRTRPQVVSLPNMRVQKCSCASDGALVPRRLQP

[4] = biological target: Calmodulin-1 (Homo sapiens) (UniProt P0DP23); assay: small molecules binding calmodulin-1 with EGTA – biochemical, small-molecule microarray, Cy5-labelled CALM1, profiling panel (AID 1111); details: Cy5-CALM1 binding fluorescence, higher = more signal;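 note: labelled calmodulin applied in Tris saline Tween buffer holding calcium plus EGTA and DTT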
[5] = biological target: Calmodulin-1 (Homo sapiens) (UniProt P0DP23); assay: small molecules binding Ca-loaded calmodulin-1 – biochemical, small-molecule microarray, Cy5-labelled CALM1, plus calcium, artefact control for SMM control-protein annotation, profiling panel (AID 1112); details: Cy5-CALM1 binding fluorescence, higher = more signal;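 note: score merges spot fluorescence with signal to noise from triplicate slides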
[6] = probe aWnt5a binding to arrayed compounds – biochemical, biotinylated probe, 635/667 nm fluorescence, primary screen (AID 1113); details: small-molecule microarray, higher = more signal;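 note: score merges 667 nm fluorescence intensity with signal-to-noise per printed feature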
[7] = probe aShh binding to arrayed compounds – biochemical, biotinylated probe, 635/667 nm fluorescence, primary screen (AID 1114); details: small-molecule microarray, higher = more signal;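 note: probe is biotin-labelled aShh protein from a stem cell growth factor screen; measures binding of labelled protein to compounds printed on the slide; score merges feature fluorescence at 667 nm with signal-to-noise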
[8] = probe aNog binding to arrayed compounds – biochemical, biotinylated probe, 635/667 nm fluorescence, primary screen (AID 1115); details: small-molecule microarray, higher = more signal;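 note: probe is biotinylated aNog protein used at 0.15 µg/mL for 1 h at 4 C; z-score combines 667 nm fluorescence of each spot with its signal to noise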
[9] = biological target: Torsin-1A-interacting protein 1 (Homo sapiens) (UniProt Q5JTV8); assay: compound microarray binding of lysate hLAP1 – cell lysate, small-molecule microarray, COS7 lysate, 635/667 nm fluorescence, primary screen (AID 1116); details: 635 nm fluorescence, higher = more signal
Torsin-1A-interacting protein 1 (Homo sapiens), sequence (Q5JTV8 whole entry, looked up): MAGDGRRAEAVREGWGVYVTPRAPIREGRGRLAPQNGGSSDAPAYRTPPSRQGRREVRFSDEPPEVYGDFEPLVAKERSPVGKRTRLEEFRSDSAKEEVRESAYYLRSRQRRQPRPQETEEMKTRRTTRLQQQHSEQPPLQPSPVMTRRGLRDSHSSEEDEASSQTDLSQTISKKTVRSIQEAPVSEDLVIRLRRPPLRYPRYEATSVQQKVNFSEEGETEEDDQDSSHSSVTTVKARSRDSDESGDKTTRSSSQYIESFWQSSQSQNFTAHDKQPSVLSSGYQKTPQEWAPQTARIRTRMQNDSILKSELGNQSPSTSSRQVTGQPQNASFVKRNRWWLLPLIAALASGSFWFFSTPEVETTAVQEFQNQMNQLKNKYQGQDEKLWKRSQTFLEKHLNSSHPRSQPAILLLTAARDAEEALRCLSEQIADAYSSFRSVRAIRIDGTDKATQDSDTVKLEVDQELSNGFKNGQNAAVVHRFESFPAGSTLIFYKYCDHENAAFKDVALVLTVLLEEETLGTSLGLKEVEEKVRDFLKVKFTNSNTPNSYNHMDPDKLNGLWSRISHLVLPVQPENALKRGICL

[10] = biological target: Alpha-bungarotoxin (Bungarus multicinctus) (UniProt P60615); assay: compounds binding labelled alpha-BTX control protein – biochemical, small-molecule microarray, Alexa647 label, 635/667 nm fluorescence, artefact control for SMM control protein annotation, profiling panel (AID 1117); details: alpha-BTX-A647 binding fluorescence, higher = more signal
Alpha-bungarotoxin (Bungarus multicinctus), sequence (P60615 whole entry, looked up): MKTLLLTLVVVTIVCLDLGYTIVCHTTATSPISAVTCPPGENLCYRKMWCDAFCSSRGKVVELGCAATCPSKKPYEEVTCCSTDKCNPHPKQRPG

Albumin (Bos taurus) = Albumin (Bos taurus) (UniProt P02769); assay: compounds binding labelled BSA control protein – biochemical, small-molecule microarray, Alexa647 label, 635/667 nm fluorescence, artefact control for SMM control protein annotation, profiling panel (AID 1118); details: BSA-A647 binding, fluorescence 635 nm, higher = more signal;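 note: score merges 667 nm emission intensity and signal-to-noise per printed compound spot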
Albumin (Bos taurus), sequence (P02769 whole entry, looked up): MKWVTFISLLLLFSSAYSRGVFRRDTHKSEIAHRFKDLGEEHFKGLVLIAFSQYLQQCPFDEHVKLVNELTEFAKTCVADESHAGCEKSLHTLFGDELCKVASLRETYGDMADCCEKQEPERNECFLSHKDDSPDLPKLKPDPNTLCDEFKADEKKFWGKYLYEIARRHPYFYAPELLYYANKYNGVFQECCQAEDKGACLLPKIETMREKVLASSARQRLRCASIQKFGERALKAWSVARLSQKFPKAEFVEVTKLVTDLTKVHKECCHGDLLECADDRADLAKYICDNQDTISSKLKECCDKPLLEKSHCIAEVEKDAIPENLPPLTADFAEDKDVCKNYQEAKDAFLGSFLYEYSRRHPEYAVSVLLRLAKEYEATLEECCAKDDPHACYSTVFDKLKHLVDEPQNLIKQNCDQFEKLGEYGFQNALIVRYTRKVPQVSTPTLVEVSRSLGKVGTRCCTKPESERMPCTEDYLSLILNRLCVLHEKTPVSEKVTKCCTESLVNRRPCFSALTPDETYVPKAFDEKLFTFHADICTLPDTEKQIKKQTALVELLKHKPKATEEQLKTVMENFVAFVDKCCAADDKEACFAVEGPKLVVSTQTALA

[11] = probe aXIP binding to arrayed compounds – biochemical, NeuroSMM set, 635/667 nm fluorescence, primary screen (AID 1119); details: small-molecule microarray, higher = more signal, called active from +8 up or from −8 down;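 note: probe is the protein aXip251-270 applied at 1 µg/mL to compound-printed slides; binding of probe to printed compounds measured as 667 nm fluorescence plus signal to noise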
[12] = probe aNOTCH3 binding on compound microarray – biochemical, small-molecule microarray, 635/667 nm fluorescence, primary screen (AID 1120); details: higher = more signal;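 note: probe is a biotin-tagged antibody raised against NOTCH3 rather than NOTCH3 protein; score merges spot fluorescence near 667 nm with spot signal to noise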
[13] = probe aNOTCH2 binding on compound microarray – biochemical, small-molecule microarray, 635/667 nm fluorescence, primary screen (AID 1121); details: higher = more signal;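 note: score merges feature fluorescence read at 667 nm with its signal to noise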
[14] = biological target: Carbonic anhydrase 2 (Homo sapiens) (UniProt P00918); assay: compounds binding carbonic anhydrase 2 – biochemical, small-molecule microarray, Alexa647-labelled CAII, profiling panel (AID 1122); details: CAII-A647 binding fluorescence, higher = more signal
[15] = COS7 lysate on small-molecule microarray, probe aHis, 635 nm (AID 1123); details: COS7 cell lysate, fluorescence, higher = more signal;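 note: z-score combines 667nm fluorescence intensity with signal-to-noise per printed compound spot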
[16] = probe aLAP1 signal on lysate-treated microarray – cell lysate, small-molecule microarray, COS7 lysate, primary screen (AID 1124); details: probe aLAP1, fluorescence, higher = more signal;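 note: lysate comes from COS7 cells expressing LAP1 and is applied at 0.3 µg/mL; score merges spot fluorescence near 667 nm with signal-to-noise over triplicate slides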
Sam68 (KHDRBS1) = assay: compounds binding KHDRBS1 protein – biochemical, small-molecule microarray, 635 nm fluorescence, primary screen (AID 1125); details: higher = more signal;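 note: score merges 667 nm channel intensity with signal to noise over triplicate slides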
[17] = tested on: Chordin-like protein 2 (CHRDL2); assay: compounds binding chordin-like 2 – biochemical, small-molecule microarray, 635 nm fluorescence, primary screen (AID 1126); details: fluorescence 635 nm, higher = more signal;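 note: printed compound slides probed with Chrdl2 protein at 4 µg/mL for 1 h at 4 C; score merges 667 nm emission intensity with signal to noise over three replicate slides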
[18] = biological target: Concanavalin-A (Canavalia ensiformis) (UniProt P02866); assay: compounds binding concanavalin A lectin – biochemical, small-molecule microarray, Alexa647 label, 635 nm, artefact control for SMM control protein annotation, primary screen (AID 1127); details: ConA-A647 binding fluorescence, higher = more signal;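 note: z combines 667 nm emission intensity with signal-to-noise across three replicate slides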
Concanavalin-A (Canavalia ensiformis), sequence (P02866 whole entry, looked up): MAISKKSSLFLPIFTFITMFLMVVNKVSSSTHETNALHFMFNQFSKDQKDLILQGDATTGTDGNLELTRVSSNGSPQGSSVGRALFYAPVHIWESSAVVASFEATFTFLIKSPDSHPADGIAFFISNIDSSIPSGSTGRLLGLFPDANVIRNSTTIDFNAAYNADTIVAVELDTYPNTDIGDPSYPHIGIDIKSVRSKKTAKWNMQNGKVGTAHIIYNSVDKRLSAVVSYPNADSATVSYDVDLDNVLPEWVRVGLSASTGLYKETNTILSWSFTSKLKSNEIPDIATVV

Row | SMILES | composite z-score [1] | z-score [2] | composite z-score [3] | composite z-score [4] | composite z-score [5] | composite z-score [6] | composite z-score [7] | composite z-score [8] | composite z-score [9] | composite z-score [10] | composite z-score (Albumin (Bos taurus)) | composite Z-score [11] | composite z-score [12] | composite z-score [13] | composite z-score [14] | composite z-score [15] | composite z-score [16] | composite z-score (Sam68 (KHDRBS1)) | composite z-score [17] | composite z-score [18]
1 | Cc1ccc(S[C@]2(C(=O)NCc3ccccc3)CC(=O)N(Cc3ccccc3Cl)[C@@H]2c2ccc(CO)cc2)cc1 | -0.0153 | -2.79 | -1.76 | -0.272 | 0.273 | -0.19 | 0.0858 | 0.308 | -0.0706 | -0.619 | -0.447 | -0.608 (inactive) | -0.511 | -0.149 | 0.762 | 0.397 | 0.197 | 0.472 | -0.78 | 0.439
2 | CCOC(=O)C[C@H]1[C@H](OC(=O)c2ccccc2-c2ccccc2)[C@@H](NC(=O)CC(C)C)c2cc(OCCCO)ccc2N1C(=O)c1ccccc1 | 0.0819 | -0.783 | 0.466 | -0.0923 | -0.497 | -0.124 | -0.289 | -0.189 | 0.222 | 0.23 | 0.079 | 0.305 (inactive) | -0.0406 | -0.0698 | 0.742 | 0.429 | -0.161 | 0.207 | 0.389 | 0.125
3 | COC(=O)C(CC#Cc1ccc2c(c1)[C@]1(C(=O)N2)[C@H](C(=O)NC[C@H](O)c2ccccc2)[C@H]2C(=O)O[C@H](c3ccccc3)[C@H](c3ccccc3)N2[C@@H]1c1ccc(O)cc1)C(=O)OC | -0.603 | -1.7 | -0.357 | -0.113 | -0.327 | -0.217 | -0.138 | -0.121 | -0.223 | -0.111 | 0.41 | 1.05 (inactive) | -0.0932 | -0.126 | 0.683 | 0.84 | -0.177 | -0.165 | -0.275 | 0.188
4 | COc1cccc(C)c1NC(=O)O[C@H]1[C@H](OC(=O)Nc2ccc3c(c2)OCO3)[C@H](OC(=O)Nc2ccc3c(c2)OCO3)[C@@H](OC)O[C@@H]1CO | 1.47 | -0.466 | 0.262 | 1.6 | -0.406 | 0.122 | 0.715 | 0.351 | 0.305 | 1.57 | 0.428 | 0.645 (inactive) | 0.473 | -0.101 | 0.3 | 1.43 | 0.405 | 1.3 | 0.0955 | 1.17
5 | COC(=O)[C@@]1(Cc2ccc(OC)cc2)[C@H]2c3cc(C(=O)N(C)C)n(Cc4c(CO)[nH]cc(C)c4=O)c3C[C@H]2CN1C(=O)c1ccccc1 | 0.784 | -1.37 | -0.0944 | 1.1 | 0.351 | 0.302 | 0.04 | -0.211 | 0.376 | 0.302 | 0.302 | 0.0713 (inactive) | 0.23 | 0.484 | 0.876 | 2.97 | 0.221 | 0.55 | -0.31 | 0.554
6 | Cc1ccc(S[C@]2(C(=O)NC(C)C)CC(=O)N(Cc3ccccc3)[C@@H]2c2ccc(CO)cc2I)cc1 | -0.0832 | -1.78 | -1.13 | 0.129 | 0.454 | -0.172 | 0.0711 | 0.813 | -0.426 | -0.684 | -0.437 | -0.0142 (inactive) | -0.229 | -0.227 | 0.784 | 1.79 | 0.532 | 0.636 | -2.55 | -0.639
7 | Cc1ccc(S[C@]2(C(=O)NCC(C)C)CC(=O)N(C(C)C)[C@@H]2c2ccc(CO)cc2I)cc1 | 0.297 | -0.98 | -1.62 | -1.21 | 0.0034 | -0.112 | -0.0035 | -0.131 | 0.626 | -0.659 | -0.0268 | 0.849 (inactive) | -0.019 | -0.057 | 0.56 | 1.07 | 0.801 | -0.236 | -0.802 | -1.16
8 | CO[C@H]1O[C@H](CO)[C@@H](OC(=O)Nc2cccc(F)c2)[C@H](OC(=O)c2cc3ccccc3[nH]2)[C@H]1OC(=O)c1cc2ccccc2[nH]1 | 0.177 | -2.25 | 0.0416 | 0.681 | 0.0008 | -0.232 | -0.138 | -0.158 | -0.009 | 0.698 | 0.467 | -0.0925 (inactive) | -0.0048 | -0.132 | 0.209 | 0.799 | 0.337 | -0.537 | -0.332 | -0.732
9 | C=C(CCCC)C(=O)CC[C@@H](OC(C)=O)c1ccc(OCCO)cc1 | 0.159 | -1.98 | 0.125 | -0.537 | -1.29 | -0.1 | -0.0035 | -0.113 | 3.18 | -0.127 | -0.267 | 3.19 (inactive) | 0.15 | -0.117 | 0.628 | 0.143 | 1.21 | -0.135 | 0.523 | 0.397
10 | C=CCC(OC(C)=O)[C@@H]1[C@@H](N(Cc2cccc3ccccc23)C(=O)c2ccc(C)cc2)c2cc(OCCCO)ccc2N1C(=O)Cc1ccc2ccccc2c1 (stereo not given in full) | -0.857 | 0.198 | -0.163 | 1.1 | 0.709 | -0.0718 | -0.0553 | 0.0588 | 0.54 | 0.273 | 0.706 | -0.758 (inactive) | -0.0044 | -0.149 | 0.15 | 0.738 | -0.0124 | -1.29 | 0.0854 | -0.0292
11 | COC(=O)C(CC#Cc1ccc2c(c1)[C@]1(C(=O)N2)[C@H](C(=O)N2CCCCCCC2)[C@H]2C(=O)O[C@H](c3ccccc3)[C@H](c3ccccc3)N2[C@@H]1c1ccc(OCCO)cc1)C(=O)OC | 1.55 | -1.57 | 1.76 | 3.07 | 1.68 | 1.63 | 3.53 | 3.7 | 6.05 | 4.36 | 0.844 | 10.3 (active) | 2.18 | 1.19 | 1.12 | 5.47 | 0.497 | 1.33 | 1.57 | 1.18
